Screens deposited in PubChem by National Center for Advancing Translational Sciences (NCATS).
In the library only some 2.4% were active in any assay of this set; here they are far more common.
D2 PAM-1: HTS Assay for Positive Allosteric Modulators of the Human D2 Dopamine Receptor: Primary Screen for Potentiators. HEK293 T-REx D2, calcium flux, EC20 dopamine potentiation. 0.34% of 340,000 active. potentiation, % at 10 µM. D(2) dopamine receptor (Homo sapiens), P14416;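 active means potentiation over 3 SD above the plate norm, cut at about 30% in these data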
Target sequence (P14416 whole entry, looked up): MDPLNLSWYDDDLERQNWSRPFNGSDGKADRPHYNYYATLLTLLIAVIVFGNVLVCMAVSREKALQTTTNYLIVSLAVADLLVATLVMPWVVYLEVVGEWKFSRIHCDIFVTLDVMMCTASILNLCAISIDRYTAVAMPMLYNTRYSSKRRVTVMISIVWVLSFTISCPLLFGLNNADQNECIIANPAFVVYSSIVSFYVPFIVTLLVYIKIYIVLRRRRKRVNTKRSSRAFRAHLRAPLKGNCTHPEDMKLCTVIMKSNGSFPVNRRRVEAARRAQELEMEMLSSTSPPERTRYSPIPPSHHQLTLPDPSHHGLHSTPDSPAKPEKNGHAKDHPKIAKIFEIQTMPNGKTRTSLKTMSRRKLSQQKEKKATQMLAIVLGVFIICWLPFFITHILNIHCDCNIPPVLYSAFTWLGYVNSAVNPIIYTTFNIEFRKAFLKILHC
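Tetracycline-induced HEK293 T-REx cells force-coupled to calcium signalling expressed D2; compounds were pin-added after a 10 s baseline, read kinetically 180 s, then an EC20 dopamine challenge followed with a further 180 s calcium read.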
D2 antag: HTS Assay for Allosteric Antagonists of the Human D2 Dopamine Receptor: Primary Screen for Antagonists; 2% of 340,000 active; HEK293 TREx D2 cells, calcium flux, dopamine EC80; D(2) dopamine receptor (Homo sapiens), P14416; inhibition, % at 10 µM; in the data active means inhibition above about 30%; inactive means below that, where a call was filed
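Cells plated overnight at 30 C with tetracycline; no-wash calcium dye, 30–90 min RT; 10 s baseline; compound pinned; 180 s read; EC80 dopamine added; another 180 s read.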
D2 ag-1: Beta-Arrestin HTS for Positive Allosteric Modulators of the Human D2 Dopamine Receptor: Agonists | 0.084% of 360,000 active | activation, % (no concentration beside the values) | DiscoveRx PathHunter D2 beta-arrestin, luminescence, 90 min; 100% = 57 uM dopamine signal | D(2) dopamine receptor (Homo sapiens), P14416; in the data active means activation above about 40%; inconclusive means between about 15% and that limit
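Agonist mode: compounds alone added to overnight-plated D2 PathHunter cells for 90 min at 37 C, with 57 uM final dopamine (EC100) defining full response. Beta-arrestin recruitment detected by chemiluminescent reagent, read after 1 h at ambient temperature.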
D2 PAM-2: Beta-Arrestin HTS for Positive Allosteric Modulators of the Human D2 Dopamine Receptor: Potentiators. D(2) dopamine receptor (Homo sapiens), P14416. DiscoveRx D2 beta-arrestin cells, luminescence, 90 min; 100% = 57 uM dopamine signal. potentiation, % (test concentration not listed). 0.23% of 360,000 active; in the data active means potentiation above about 50%; inconclusive means mostly about 30% to 49%
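PathHunter beta-arrestin assay in DiscoveRx D2 cells. Compounds were added with an EC20 of dopamine (50 nM final) for 90 min at 37 deg C. Luminescence was read 1 h after detection reagent, with 57 uM dopamine as the EC100 control.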
D2 ag-2: HTS Assay for Allosteric Agonists of the Human D2 Dopamine Receptor: Primary Screen for Agonists; D(2) dopamine receptor (Homo sapiens), P14416; HEK293 T-REx D2 cells, calcium flux agonist mode; activation, % at 2 µM; 0.53% of 340,000 active; AID 485358, 2010;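 active means activation over 3 SD above normal in the single-dose calcium agonist read, cut at about 30% in these data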
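Tetracycline-induced HEK293 Trex cells with D2 receptor force-coupled to calcium signaling, plated overnight at 30 C and loaded with no-wash calcium dye. Calcium flux read kinetically for 180 s after compound addition; responses flag agonists.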
D3 ag: qHTS of D3 Dopamine Receptor Agonist: D3 Dopamine Receptor B-arrestin Agonist Confirmatory Assay; shares compounds with D2 ag-2; DiscoveRx D3 beta-arrestin cells, luminescence, 90 min; Potency, µM (top dose mostly 76.9 µM), actives largely listed as activators; 4% of 2,300 active; further: nearly all actives have a fitted effect of over 70% in size
D2 ag-3: qHTS of D3 Dopamine Receptor Agonist: D2 Dopamine Receptor B-arrestin Agonist Counterscreen; shares compounds with D2 ag-2; DiscoveRx PathHunter D2 beta-arrestin, luminescence, 90 min; response scale: percent relative to full dopamine signal; Potency, µM (top dose mostly 76.9 µM), most hits filed as activators; 5.9% of 2,300 active; further: nearly all actives have a fitted effect of over 70% in size
A number is an active result; n = inactive; u = inconclusive; x = no result shown. Unless noted, the call rests on the fitted dose curve; in most records, active means well fitted activation curve with a large enough effect; inconclusive means small, poorly fitted or top-dose-only effect; inactive means flat fitted curve, though single readings scatter.

SMILES	D2 PAM-1	D2 antag	D2 ag-1	D2 PAM-2	D2 ag-2	D3 ag	D2 ag-3
Cc1ccc(C)c(S(=O)(=O)c2nnn3c2nc(NCc2ccc4c(c2)OCO4)c2sccc23)c1	n	x	x	x	n	x	x
Cc1cccc(NC(=S)N2CCCCC2)c1	n	n	n	n	n	x	x
CCN(CC)CCNC(=O)c1cc(-c2ccc(Br)s2)nc2ccccc12	n	n	n	n	n	x	x
CCOC(=O)c1cccc(NC(=O)CCc2c(C)nn(-c3ccc(N4CCOCC4)nn3)c2C)c1	n	x	x	x	n	x	x
O=C(COc1coc(CN2CCN(c3ccccc3)CC2)cc1=O)Nc1ccccc1	n	n	n	n	46	n	n
CCN(CC)CCN(C)C1CCC(c2ccccc2)CC1 (stereo not given)	n	n	n	n	46	n	n
CS(=O)(=O)N1CCN(c2ccccc2NC(=O)c2ccc(Cl)cc2)CC1	n	n	n	n	n	x	x
COc1ccccc1CNC(=O)C1CCCN(S(=O)(=O)c2ccc3c(c2)CCCN3C(C)=O)C1 (stereo not given)	n	x	x	x	n	x	x
O=C(Nc1cccc(Cl)c1)c1ccc(F)c(S(=O)(=O)NCc2ccc3c(c2)OCO3)c1	n	n	n	n	n	n	n
O=C(NCCCn1ccnc1)C(=O)NCC(c1cccnc1)N1CCN(c2ccccc2)CC1 (stereo not given)	n	n	n	n	43	n	n
CN(C)c1ccc(C#Cc2ccc3cc(CCO)oc(=O)c3c2)cc1	n	n	n	n	n	n	n
COc1ccc(-c2noc(CN3CCN(C(=O)c4cccs4)CC3)n2)c(OC)c1OC	n	n	n	n	n	n	n
Nc1ccc(C(=O)c2cccs2)cc1[N+](=O)[O-]	n	n	n	n	n	n	n
O=C(NNC(=O)c1cccc(C(F)(F)F)c1)c1ccc(-n2cnnn2)cc1	x	x	n	n	x	x	x
CCOC(=O)c1c(S(=O)(=O)N2CCCC(C(=O)Nc3cccc(Cl)c3)C2)c(C)n(C)c1C (stereo not given)	n	x	x	x	n	x	x
O=C(CSc1ncnc2scc(-c3ccccc3)c12)N1CCN(Cc2ccc3c(c2)OCO3)CC1	n	70	u	n	74	n	u
Cc1cc(NC(=O)COc2coc(CN3CCN(c4ccccc4F)CC3)cc2=O)no1	n	n	n	n	62	n	u
CCOC(=O)N1CCC(NC(=O)CCS(=O)(=O)c2ccc3c(c2)CCN3C(=O)CC)CC1	n	73.2	u	n	65.7	n	u
CC1=Nc2ccccc2/C1=C/c1sc(=N)n(-c2nccs2)c1O	n	n	n	n	n	n	n
Cc1ccc2c(c1)C(c1ccc(F)cc1)N(C(=O)C(C)C)CC(=O)N2 (stereo not given)	n	x	x	x	n	x	x
Cc1cccc(C(=O)NNC(=O)c2ccc(NS(=O)(=O)c3cccs3)cc2)c1C	n	n	n	n	n	n	n
COc1ccc([N+](=O)[O-])c(OC)c1C(=O)Nc1ccc(F)cc1F	n	n	n	n	n	n	n
O=c1c2c(n3cnnc3n1-c1ccccc1)-c1ccccc1CC21CCCCC1	n	n	n	n	n	x	x
O=C(c1ccco1)N1CCN(CC2CC3C=CC2C3)CC1 (stereo not given)	x	84	42	u	n	u	u
Cc1ccccc1Cn1c(=O)n(CCc2ccccc2)c(=O)c2c(C)c(C)sc21	n	x	x	x	n	x	x
SMILES	D2 PAM-1	D2 antag	D2 ag-1	D2 PAM-2	D2 ag-2	D3 ag	D2 ag-3
O=C1CC(c2ccc(Cl)cc2)Sc2nc(-c3ccc(F)cc3)nn21 (stereo not given)	n	x	x	x	n	x	x
COCCCNC(=O)CN1C(=O)COc2ccc(S(=O)(=O)N3CCOCC3)cc21	n	n	n	n	n	x	x
CC(C)N(C(=O)Nc1ccc2nsnc2c1)C(C)C	n	n	n	n	53	u	n
Cc1ccccc1C(=O)Nc1sc2c(c1C(=O)N1CCC(C)CC1)CCC(C)C2 (stereo not given)	n	x	x	x	n	x	x
O=C(COC(=O)c1ccccn1)NC(=O)c1ccccc1	n	n	n	n	n	n	n
COc1ccc2[nH]c3c(=O)n(/N=C/[C@H]4C(C)C=C(C)CC4C)c(=O)[nH]c3c2c1 (stereo not given in full)	n	36	n	n	41	n	n
CC(C)COc1ccc(C(=O)N(Cc2ccc(N(C)C)cc2)Cc2ccco2)cc1	n	x	x	x	n	x	x
COc1ccccc1CNC(=O)c1ccc(-c2nc(CS(=O)(=O)c3ccc(C)cc3)c(C)o2)cc1	n	x	x	x	n	x	x
Cc1ccc(-c2ccc(CCC(=O)O)n2-c2ccc(C(C)C)cc2)cc1	n	x	x	x	n	x	x
CCCCN(CC)CCCNC(=S)Nc1ccc2nc(N3CCN(C)CC3)cc(C)c2c1	n	40	n	n	71	n	n
COc1ccc(N2CCN(C(=O)CSc3nnc4n3C(C)(C)Cc3ccccc3-4)CC2)cc1	n	n	n	n	n	x	x
CCCN1C(=O)/C(=C/c2c(NCCCOC(C)C)nc3c(C)cccn3c2=O)SC1=S	n	n	n	n	n	n	n
O=C(NCCN1CCN(c2ccccc2)CC1)c1cccc(Br)c1	n	78.0	n	n	89.1	n	n
CC(C)c1ccc(NC(=S)N(C)CCc2ccccn2)cc1	n	36	n	n	n	n	n
COc1ccccc1N1CCN(C2CCN(C(=O)c3ccc(F)cc3)CC2)CC1	n	n	n	n	n	n	n
O=C(Nc1ccc2ccccc2c1)N1CCCN(CCOc2ccccc2)CC1	n	n	n	n	38.0	n	n
COc1cc(OC)cc(C(=O)N[C@H](C(=O)Nc2ccccc2N2CCOCC2)C(C)C)c1	n	n	n	n	45	n	n
COc1ccc(CN2CCN(C(=O)c3ccco3)CC2)cc1OCc1ccccc1	n	71	u	n	83	u	18µM
